# Columns and labels:
# Experiment in all cases: DAPPL (digital affinity profiling via proximity ligation, sequencing); 10 mM Tris-HCl pH 7.5, 50 mM NaCl, 1 mM DTT, 4% glycerol, room temperature, 30 min; GST-TFs on glutathione beads, 16-mer random dsDNA library, 0.1% formaldehyde crosslink after washing; high values mean tight binding
# Settings in all cases: protein: recombinant; tags: N-terminal GST; dsDNA, one strand shown
# ETV1 = ETV1 (Homo sapiens, UniProt P50549 1-477)
# In short: (§1)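 Human transcription factors were made in yeast as GST fusions, captured on glutathione beads and barcoded with DNA. With a tag-only sample included, the pool was incubated with 200 nmole of a random double-stranded 16-mer DNA library in Tris/NaCl/DTT/glycerol buffer at room temperature for 30 min, then crosslinked with 0.1% formaldehyde after washing, ligated by proximity, amplified and sequenced. For binding signal, each hexamer's read frequency for a factor is divided by its frequency for the tag-only sample.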
# ERF = molecular target: T1, ERF (Homo sapiens, UniProt P50548 1-548)
# T1 sequence: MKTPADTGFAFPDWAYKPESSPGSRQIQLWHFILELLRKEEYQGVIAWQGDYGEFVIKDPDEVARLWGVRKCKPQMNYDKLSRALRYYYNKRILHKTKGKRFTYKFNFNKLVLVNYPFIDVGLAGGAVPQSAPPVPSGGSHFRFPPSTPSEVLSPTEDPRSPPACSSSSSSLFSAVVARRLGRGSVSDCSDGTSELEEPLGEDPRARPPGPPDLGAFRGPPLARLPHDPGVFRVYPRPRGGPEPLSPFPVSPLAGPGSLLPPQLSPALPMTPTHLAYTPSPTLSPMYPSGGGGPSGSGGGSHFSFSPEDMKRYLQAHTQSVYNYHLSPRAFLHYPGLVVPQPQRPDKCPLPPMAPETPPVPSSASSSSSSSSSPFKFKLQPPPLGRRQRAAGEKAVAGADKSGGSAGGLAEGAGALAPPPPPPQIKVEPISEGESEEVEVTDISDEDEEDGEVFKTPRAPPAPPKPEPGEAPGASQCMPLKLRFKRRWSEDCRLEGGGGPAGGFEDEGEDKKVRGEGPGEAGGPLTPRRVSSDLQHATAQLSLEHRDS
# In short: as §1
# ETV3L = molecular target: T2, ETV3L (Homo sapiens, UniProt Q6ZN32 1-361)
# T2 sequence: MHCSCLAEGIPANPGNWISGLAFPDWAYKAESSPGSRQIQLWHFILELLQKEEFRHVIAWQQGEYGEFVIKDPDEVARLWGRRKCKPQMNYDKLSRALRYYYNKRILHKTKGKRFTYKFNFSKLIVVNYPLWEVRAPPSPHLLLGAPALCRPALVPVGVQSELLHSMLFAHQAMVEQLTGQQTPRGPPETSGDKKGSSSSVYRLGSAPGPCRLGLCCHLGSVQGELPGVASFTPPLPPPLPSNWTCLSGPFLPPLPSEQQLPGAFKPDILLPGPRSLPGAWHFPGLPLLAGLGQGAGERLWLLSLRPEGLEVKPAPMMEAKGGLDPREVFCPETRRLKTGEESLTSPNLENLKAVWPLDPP
# In short: as §1
# ETS2 = molecular target: T3, ETS2 (Homo sapiens, UniProt P15036 1-469)
# T3 sequence: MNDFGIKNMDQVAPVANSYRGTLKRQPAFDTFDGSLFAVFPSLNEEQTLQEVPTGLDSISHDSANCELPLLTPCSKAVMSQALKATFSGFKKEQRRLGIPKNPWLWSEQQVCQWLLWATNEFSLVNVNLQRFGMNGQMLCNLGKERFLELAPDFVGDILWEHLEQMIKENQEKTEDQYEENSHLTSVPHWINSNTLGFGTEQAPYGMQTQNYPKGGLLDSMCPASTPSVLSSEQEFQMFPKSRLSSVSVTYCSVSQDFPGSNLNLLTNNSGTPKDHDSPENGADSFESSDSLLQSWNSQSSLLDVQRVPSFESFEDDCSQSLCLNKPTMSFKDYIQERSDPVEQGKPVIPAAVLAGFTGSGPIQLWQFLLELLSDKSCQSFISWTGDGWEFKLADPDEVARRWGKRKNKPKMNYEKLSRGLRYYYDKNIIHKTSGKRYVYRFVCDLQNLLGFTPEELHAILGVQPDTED
# In short: as §1
# SPDEF = molecular target: T4, SPDEF (Homo sapiens, UniProt O95238 1-335)
# T4 sequence: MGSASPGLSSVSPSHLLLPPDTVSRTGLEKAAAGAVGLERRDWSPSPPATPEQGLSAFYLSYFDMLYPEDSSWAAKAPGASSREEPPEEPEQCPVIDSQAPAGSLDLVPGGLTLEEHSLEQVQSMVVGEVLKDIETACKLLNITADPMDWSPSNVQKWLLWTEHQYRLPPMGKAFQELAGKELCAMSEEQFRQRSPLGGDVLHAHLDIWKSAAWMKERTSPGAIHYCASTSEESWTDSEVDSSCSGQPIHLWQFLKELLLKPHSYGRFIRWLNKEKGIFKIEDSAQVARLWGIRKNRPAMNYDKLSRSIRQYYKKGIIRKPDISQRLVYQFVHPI
# In short: as §1
# ETV7 = molecular target: T5, ETV7 (Homo sapiens, UniProt Q9Y603 1-341)
# T5 sequence: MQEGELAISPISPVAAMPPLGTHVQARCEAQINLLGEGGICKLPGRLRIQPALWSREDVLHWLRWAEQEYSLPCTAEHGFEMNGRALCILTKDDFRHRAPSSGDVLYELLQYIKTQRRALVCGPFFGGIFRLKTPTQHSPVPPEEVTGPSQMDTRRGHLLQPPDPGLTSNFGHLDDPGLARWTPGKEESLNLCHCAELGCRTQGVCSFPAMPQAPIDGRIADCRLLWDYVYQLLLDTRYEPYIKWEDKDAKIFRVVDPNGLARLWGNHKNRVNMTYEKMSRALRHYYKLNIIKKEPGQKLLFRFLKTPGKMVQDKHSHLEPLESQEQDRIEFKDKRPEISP
# In short: as §1
# ELF5 = molecular target: T6, ELF5 (Homo sapiens, UniProt Q9UKW6-2 1-255)
# T6 sequence: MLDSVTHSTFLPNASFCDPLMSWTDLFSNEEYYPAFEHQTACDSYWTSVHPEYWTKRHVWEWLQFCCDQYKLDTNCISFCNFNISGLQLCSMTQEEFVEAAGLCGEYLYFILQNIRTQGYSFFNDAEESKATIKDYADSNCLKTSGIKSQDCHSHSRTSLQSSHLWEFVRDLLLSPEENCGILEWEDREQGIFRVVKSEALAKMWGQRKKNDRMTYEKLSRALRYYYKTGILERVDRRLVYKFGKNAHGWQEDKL
# In short: as §1
# ETV3 = molecular target: T7, ETV3 (Homo sapiens, UniProt P41162-2 1-143)
# T7 sequence: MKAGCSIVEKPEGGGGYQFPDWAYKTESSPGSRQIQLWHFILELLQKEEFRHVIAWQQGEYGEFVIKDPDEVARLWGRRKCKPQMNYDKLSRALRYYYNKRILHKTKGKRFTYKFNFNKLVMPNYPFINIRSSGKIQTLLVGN
# In short: as §1
# ETV6 = ETV6 (Homo sapiens, UniProt P41212 1-452)
# In short: as §1
# ETV1, sequence (P50549 whole entry, the tested form may be a part): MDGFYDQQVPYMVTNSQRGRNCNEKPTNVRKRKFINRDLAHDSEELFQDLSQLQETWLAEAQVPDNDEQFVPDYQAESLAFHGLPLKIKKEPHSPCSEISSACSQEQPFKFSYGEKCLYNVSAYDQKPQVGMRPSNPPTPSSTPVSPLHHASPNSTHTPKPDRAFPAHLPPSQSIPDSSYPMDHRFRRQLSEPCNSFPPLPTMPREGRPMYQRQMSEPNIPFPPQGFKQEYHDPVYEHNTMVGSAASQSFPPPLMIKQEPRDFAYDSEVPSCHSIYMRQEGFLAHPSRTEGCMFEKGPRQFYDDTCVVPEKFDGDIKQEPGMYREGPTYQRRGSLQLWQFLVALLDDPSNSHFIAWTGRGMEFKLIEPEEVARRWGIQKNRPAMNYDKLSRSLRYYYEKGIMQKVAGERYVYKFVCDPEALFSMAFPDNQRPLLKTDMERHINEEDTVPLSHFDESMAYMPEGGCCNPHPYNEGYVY
# ETV6, sequence (P41212 whole entry): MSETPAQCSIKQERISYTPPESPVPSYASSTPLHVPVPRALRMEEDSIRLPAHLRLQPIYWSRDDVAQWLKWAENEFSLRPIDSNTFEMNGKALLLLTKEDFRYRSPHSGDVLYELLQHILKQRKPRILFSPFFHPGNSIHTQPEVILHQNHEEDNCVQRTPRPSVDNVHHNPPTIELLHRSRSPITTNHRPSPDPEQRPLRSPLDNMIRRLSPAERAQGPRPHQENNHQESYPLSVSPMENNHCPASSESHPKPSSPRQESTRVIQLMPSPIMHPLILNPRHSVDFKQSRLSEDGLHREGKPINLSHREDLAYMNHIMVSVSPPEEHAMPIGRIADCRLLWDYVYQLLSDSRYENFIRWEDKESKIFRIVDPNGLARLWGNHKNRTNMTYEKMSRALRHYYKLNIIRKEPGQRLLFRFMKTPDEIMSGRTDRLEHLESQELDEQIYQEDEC
sequence,measurement,setting,value
CTTCGG,binding signal,ETV1,"1.72 fold enrichment (6-mer frequency, TF over GST control)"
same,binding signal,ERF,"1.68 fold enrichment (6-mer frequency, TF over GST control)"
same,binding signal,ETV3L,"1.42 fold enrichment (6-mer frequency, TF over GST control)"
same,binding signal,ETS2,"1.48 fold enrichment (6-mer frequency, TF over GST control)"
same,binding signal,SPDEF,"1.36 fold enrichment (6-mer frequency, TF over GST control)"
same,binding signal,ETV7,"1.39 fold enrichment (6-mer frequency, TF over GST control)"
same,binding signal,ELF5,"1.41 fold enrichment (6-mer frequency, TF over GST control)"
same,binding signal,ETV3,"1.55 fold enrichment (6-mer frequency, TF over GST control)"
same,binding signal,ETV6,"1.27 fold enrichment (6-mer frequency, TF over GST control)"

# — PMC7862700, “An all-to-all approach to the identification of sequence-specific readers for epigenetic DNA modifications on cytosine”
